# Source: PubChem BioAssay
# GAA spleen mod – lysosomal alpha-glucosidase (human) modulation; Potency, µM (series often up to 79.9 µM), usual class: inhibitors; P10253; human spleen homogenate, 4-MU-alpha-glucoside fluorescence; hit rate 0.006% among 240,000
#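 Human spleen homogenate (1 ug) with 4-methylumbelliferyl-alpha-D-glucopyranoside (1 mM final) in 50 mM citrate/phosphate pH 5.0, 0.01% Tween-20; 40 min at 37 C. Stopped at pH 10; 4-MU fluorescence Ex 365/Em 440 nm; AC50 by Hill fit.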
# GLA inh pH 4.5 – blocks human alpha-galactosidase A at pH 4.5; P06280; purified enzyme, 4-MU-alpha-Gal fluorescence, pH 4.5; activity change, negative = inhibition, % at 105 µM; 230,000 tested, under 10 active; AID 1467
# Target sequence (P06280 whole entry, looked up): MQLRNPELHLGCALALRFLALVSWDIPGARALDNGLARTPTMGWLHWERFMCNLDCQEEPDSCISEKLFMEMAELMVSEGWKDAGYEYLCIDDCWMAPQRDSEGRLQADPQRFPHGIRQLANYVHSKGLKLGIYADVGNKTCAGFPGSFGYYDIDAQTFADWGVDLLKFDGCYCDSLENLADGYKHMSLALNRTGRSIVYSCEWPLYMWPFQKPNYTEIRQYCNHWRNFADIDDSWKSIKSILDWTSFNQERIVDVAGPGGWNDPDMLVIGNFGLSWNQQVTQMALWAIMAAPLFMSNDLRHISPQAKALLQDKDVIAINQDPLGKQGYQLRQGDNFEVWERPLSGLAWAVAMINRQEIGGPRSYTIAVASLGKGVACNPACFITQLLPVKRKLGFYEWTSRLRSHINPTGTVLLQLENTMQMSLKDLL
# aGal spleen mod – alpha-galactosidase A (human) modulation. human spleen homogenate, 4MU-alpha-Gal fluorescence, 40 min. Potency, µM (doses to about 80 µM), hits mostly inhibitors. hit rate 0.008% among 240,000. AID 2107
#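 Spleen homogenate 1 ug + cpd (titration) + 4-MU-alpha-D-galactopyranoside 1 mM; 37C 40 min; 50 mM citrate/phosphate pH 5.0, 0.01% Tween-20; stop pH 10; fluorescence 365/440; AC50 via Hill.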
# GAA glycogen mod – alters human alpha-glucosidase cleavage of glycogen | P10253 | recombinant GAA, glycogen substrate, Amplex Red glucose oxidase fluorescence | Potency, µM (highest dose often 76.4 µM), hits mostly inhibitors | hit rate 0.38% among 300,000 | AID 2100;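 also: the screen sought inhibitors and activators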
#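 Recombinant enzyme (4 nM final) with compounds titrated up to 77 uM and bovine liver glycogen (30 ug) in citrate pH 5.0, 0.01% Tween-20, 37 C 40 min. Released glucose detected by Amplex Red/glucose oxidase (Ex 573/Em 610); AC50 from Hill fits.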
# GAA inh – inhibitors of human lysosomal alpha-glucosidase | AID 1466 | Potency, µM (top dose mostly 76.9 µM), actives largely listed as inhibitors | hit rate 0.005% among 200,000 | P10253 | purified human GAA, 4-MU-alpha-glucoside fluorescence
#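 Fluorescence at Ex 365/Em 440 nm from 4-methylumbelliferone reported enzyme activity after 20 min at room temperature. Reactions used 4 nM enzyme and 400 uM substrate at pH 5.0; curves fitted with the Hill equation.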
# Numbers stand for hits; n = inactive; u = inconclusive; x = not tested or not shown; [ ] = dose if it differs, or a comment. An excerpt weighted towards active compounds, which were near 0.4% of everything screened. Calls follow the shape of the dose curve; as a rule, active = well fitted curve in the direction sought with a large enough effect; inconclusive = small, poorly fitted or top-dose-only effect, or another doubt; inactive = no such curve, though single readings can be large; an effect the other way counts as inactive or inconclusive.
SMILES,GAA spleen mod,GLA inh pH 4.5,aGal spleen mod,GAA glycogen mod,GAA inh
CC(=O)OCC1OC(C#Cc2ccc(F)cc2F)C=CC1OC(C)=O (centres undefined),n[17.4 µM],x,n[17.5 µM],x,x
CC[C@H](C)[C@H](NC(=O)[C@H](Cc1ccc(O)cc1)NC(=O)[C@@H]1CCCN1C(=O)[C@H](CCCN=C(N)N)NC(=O)[C@H](CCCN=C(N)N)NC(=O)[C@@H]1CCCN1C(=O)[C@H](CCCCN)NC(=O)[C@H](CC(N)=O)NC(=O)[C@H](CCC(N)=O)NC(=O)[C@H](Cc1ccc(O)cc1)NC(=O)[C@H](CC(C)C)NC(=O)[C@@H]1CCC(=O)N1)C(=O)N[C@@H](CC(C)C)C(=O)O,n,x,n,x,x
NC(=O)c1ccc(-n2nnnc2SCC(=O)c2ccc(O)c(O)c2)cc1,n,n,n,u,n
COc1ccc(C(=O)C2CCCN(C3Cc4ccccc4C3)C2)cc1OC (centres undefined),n,n,n,16µM,u
COc1cccc2c(SCC(=O)N/N=C/c3ccc(O)c(O)c3)cc(C)nc12,n,n,n,3.1µM,n
Cc1ccc2oc(C(=O)Nc3ccc(S(=O)(=O)Nc4ncccn4)cc3)cc(=O)c2c1,x,x,x,n,x
Cc1cc(=O)oc2cc(OCC(=O)NC(Cc3c[nH]c4ccc(O)cc34)C(=O)O)c(Cl)cc12 (centres undefined),x,x,x,7.9µM,x
c1ccc2c(c1)Nc1ccncc1S2,n,n,n,18µM,x
Nc1ccc(S(=O)(=O)NNC(=O)C(=O)NNc2ccccn2)cc1,n,n,n,3.2µM,n
CCOc1ccc(/C=C(\C#N)C(=O)Nc2sc3c(c2C(=O)OC)C(C(=O)OC)CC3)cc1OC (centres undefined),x,x,x,n,x
O=C1CC(N2CCc3ccccc32)C(=O)N1c1ccccc1 (centres undefined),n,n,n,u,x
C(=N\Nc1nc2ccccc2[nH]1)/c1ccc2c(c1)OCO2,x,n,n,15.8µM,n
CCCCOc1ccc(C2c3c(-c4ccccc4O)n[nH]c3C(=O)N2Cc2ccncc2)cc1OC (centres undefined),x,x,x,n,x
Cc1ccc(-c2nc3cnccn3c2Nc2c(C)cccc2C)o1,n,n,n,3.52µM,n[15.4 µM]
CN(C)c1ccc(N/C=C/C(=O)C(C)(C)C)cc1,n,n,n,u,n
CCOc1ccc(N2C(=O)CC(N3CCc4ccccc43)C2=O)cc1 (centres undefined),n,n,n,14.1µM,n
COc1ccc(/C=N/NC(=O)c2nc(-c3ccccc3)cc(-c3ccccc3)n2)cc1OC,n,n,n,n,n
O=C(Nc1ccccc1)Nc1ccc2ocnc2c1,n,n,n,n,n
Oc1ccc(N2CCN(c3nc(-c4cccs4)nc4ccccc34)CC2)cc1,n,n,n,25µM,x
O=C(NC1CCCC1)C(c1ccncc1)N(Cc1cccs1)C(=O)c1csnn1 (centres undefined),n,n,n,20µM,n
Cc1ccc(-c2nc3ncccn3c2Nc2ccccc2C)o1,n,n,n,u,n
CN1c2ccccc2C(C)(C)C12C=Nc1c(cc(N3CCOCC3)c3ccccc13)O2 (centres undefined),n,n,n,n,n
CN(C)c1ccc(N/C=C/C(=O)c2ccccc2)cc1,n,n,n,14µM,n
COc1ccc(N2C(=O)CC(Nc3ccc(C)cc3)C2=O)cc1 (centres undefined),n,n,n,n,n
O=C(COc1cccc(C(F)(F)F)c1)N1CCN(c2ccccc2O)CC1,n,n,n,u,n
SMILES,GAA spleen mod,GLA inh pH 4.5,aGal spleen mod,GAA glycogen mod,GAA inh
CCc1ccc(O)c(N=Cc2ccccc2O)c1,n,n,n,11µM,n
O=C(c1ccc2ncsc2c1)N1CCN(c2ccc(O)cc2)CC1,n,n,n,9.9µM,n
Oc1ccc(C2=Nn3c(nnc3-c3ccco3)SC2)cc1O,n,n,n,16µM,n
N#CCCn1c(=O)c(-c2ccc(Cl)cc2)nc2cnc(N3CCOCC3)nc21,n,x,n,x,x
Cc1ccc2oc(C(=O)Nc3ccc(S(=O)(=O)N4CCCCC4C)cc3)cc(=O)c2c1 (centres undefined),x,x,x,7.1µM,x
S=C(NCc1ccco1)N/N=C/c1ccc(Cl)cc1,n,n,n,n,n
CN1c2ccccc2C(C)(C)C12C=Cc1cc(O)ccc1O2 (centres undefined),n,n,n,12µM,n
CCOc1ccccc1C1C(C(=O)Nc2ccccc2)=C(C)Nc2c(C(=O)Nc3ccc(F)cc3)cnn21 (centres undefined),x,x,x,n,x
CCNc1ncc2nc(-c3ccc(Cl)cc3)c(=O)n(Cc3ccc(F)cc3)c2n1,n,x,n,x,x
CC(=O)/C(=N/Nc1cccc(C)c1)N1CCOCC1,n,n,n,18µM,n
CC(C)(C)OC(=O)NC(NC(=O)OCC1c2ccccc2-c2ccccc21)C(=O)O (centres undefined),n,x,n,x,x
Nc1nc(N2CCN(c3ccc(Cl)cc3)CC2)n[nH]1,n,n,n,u,n
CCOC(=O)NC1(NCC(C)C)Oc2ccccc2O1,n,n,n,u,n
Cc1ccsc1/C=N/Nc1nc2ccccc2[nH]1,n,n,n,6.31µM,n
CC1=NNC(=O)C1C(c1cccc(O)c1)C(C#N)C#N (centres undefined),n,n,n,n,x
Nc1ccc(O)c2c(=O)cc(-c3ccccc3Cl)oc12,n,n,n,14µM,n[15.4 µM]
COc1ccc2c(c1OC)C(=O)OC2CC(=O)c1ccc(O)c(O)c1 (centres undefined),n,n,n,14µM,n
CCOC(=O)CC(C(=O)OCC)C1CCCCC1=O (centres undefined),n,n,n,x,x
CCOC(=O)NC1(NCc2ccccc2)Oc2ccccc2O1,n,n,n,16µM,n
CCOC(=O)Nc1c(C(=O)OC)[nH]c2cc(OC)ccc12,n,n,n,n,n
COc1ccc2c(c1)c(C(=O)N/N=C/c1ccc(Br)cc1)c(C)n2C,n,n,n,n,x
COc1cccc(/C=N/Nc2nc3ccccc3[nH]2)c1O,n,n,n,u,x
CCOC(=O)c1[nH]nc(-c2cc(CC)c(O)cc2O)c1-c1cscn1,n,n,n,12µM,n
COc1ccc(NC(=S)N/N=C2\CC(C)(C)Oc3ccc(O)cc32)cc1,n,n,n,8.9µM,n
O=C(CCOc1ccccc1)N1CCN(c2ccc(O)cc2)CC1,n,n,n,6.31µM,x
SMILES,GAA spleen mod,GLA inh pH 4.5,aGal spleen mod,GAA glycogen mod,GAA inh
C(=N\Nc1nc2ccccc2[nH]1)/c1cccs1,n,n,n,u,n
CC(C)(C)/C(O)=C/c1nc2cc(Cl)ccc2oc1=O,n,n,n,3.2µM,x
CNC(=S)NNc1nncc2ccccc12,n,n,n,10µM,n
Nc1ccc(S(=O)(=O)NC2(C(F)(F)F)NC(=O)N(c3cccc(Cl)c3)C2=O)cc1 (centres undefined),x,x,x,n,x
CNc1nc2c(N)ncnc2n1[C@@H]1O[C@@H]2COP(=O)(O)O[C@H]2[C@H]1O,n,x,n,x,x
Cc1cccc(NC(=S)NNC(=S)NCc2ccccc2)c1,n,n,n,7.94µM,n
COC(=O)c1ccc(CSc2cc(C)c3cc(C)cc(C)c3n2)o1,u,n,u,n,n
N#CC1(O)CCCCC1,n,x,n,x,x
CCOC(=O)c1cc(-c2ccc(OC)cc2)nc2c1c(C)nn2CCC#N,n,n,u,n,n
Oc1ccc(N2CCN(C(=S)NCCc3ccccc3)CC2)cc1,n,n,n,25.1µM,n
C/C(CC(=O)Nc1ccc(Cl)cc1Cl)=N\NC(N)=S,n,n,n,22µM,n
Cc1ccc(NC(=O)Cn2c(=O)n(CCC(=O)NCc3ccccc3Cl)c(=O)c3ccccc32)c(C)c1,x,x,x,n,x
COc1cc(/C=N/Nc2nn3cnnc3c3ccccc23)ccc1O,n,n,n,17.6µM,n
